Source: PubChem BioAssay
Calls of active or inactive are those of the source.

How the values were obtained:
[1] = compound effects on lung adenocarcinoma cell viability – A549, calcein-AM fluorescence, 48 h, basal, profiling panel (AID 1162); details: higher = more signal
[2] = compound effects on differentiated 3T3-L1 adipocyte viability – cell-based, 3T3-L1 adipocytes, calcein-AM fluorescence, 48 h, basal, profiling panel (AID 1163); details: 3T3-L1 adipocytes viability, higher = more signal
[3] = compound effects on hepatocellular carcinoma cell viability – HepG2, calcein-AM fluorescence, 48 h, basal, profiling panel (AID 1164); details: higher = more signal
[4] = compound effects on multiple myeloma cell viability – MM1S, calcein-AM fluorescence, 48 h, basal, profiling panel (AID 1165); details: higher = more signal;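 also: viability of MM1S multiple myeloma cells under basal unstimulated conditions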
[5] = calcein-AM signal in unstimulated myeloma cells – cell-based, calcein-AM fluorescence, 48 h, PK04 Diversity Set, profiling panel (AID 1166); details: RPMI8226 myeloma viability, higher = more signal;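 also: cells grown under basal conditions without added stimulus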
[6] = JC-1 mitochondrial signal, unstimulated HepG2 cells – cell-based, JC-1 fluorescence, 24 h, 100 nL compound, profiling panel (AID 1167); details: HepG2 mitochondrial potential, higher = more signal
[7] = JC-1 mitochondrial signal, unstimulated adipocytes – cell-based, JC-1 fluorescence, 3T3-L1 adipocytes, 24 h, 100 nL compound, profiling panel (AID 1168); details: JC-1 mitochondrial fluorescence, higher = more signal, called active from +8 up or from −8 down
[8] = JC-1 mitochondrial signal, unstimulated myeloma cells – cell-based, JC-1 fluorescence, RPMI8226, 24 h, 100 nL compound, profiling panel (AID 1169); details: JC-1 mitochondrial potential fluorescence, higher = more signal
[9] = JC-1 mitochondrial signal, unstimulated MM1S myeloma – cell-based, JC-1 fluorescence, 24 h, 100 nL compound, profiling panel (AID 1170); details: MM1S mitochondrial potential, higher = more signal
[10] = resazurin metabolic signal in A549 cells – cell-based, resazurin fluorescence, 24 h, PK04 Diversity Set, profiling panel (AID 1171); details: A549 viability, higher = more signal, called active from +8 up or from −8 down
Also: test concentration not given here.

| Compound | z-score [1] | z-score [2] | z-score [3] | z-score [4] | z-score [5] | z-score [6] | z-score [7] | z-score [8] | z-score [9] | z-score [10] |
| --- | --- | --- | --- | --- | --- | --- | --- | --- | --- | --- |
| CCOC(=O)CCN1C(=O)[C@H]2[C@H]3[C@H](O)C=CC(=O)[C@@H]3CC[C@H]2C1=O | 0.0872 | 0.0636 | 0.338 | -0.921 | 0.586 | 0.0469 | 0.53 (inactive) | 0.203 | 0.176 | 0.289 (inactive) |
| COC(=O)[C@H](C)NC(=O)CCC1CC(OC(=O)NCc2ccc3c(c2)OCO3)CC2(CCCC(COC(=O)NCCOc3ccccc3)O2)O1 (stereo not given in full) | 1.99 | 0.714 | 0.748 | 0.0937 | 0.487 | 0.916 | 1.67 (inactive) | -0.647 | -1.09 | 0.294 (inactive) |
| CCOC(=O)[C@H](Cc1ccccc1)NC(=O)CCC1CC(OC(=O)NCc2ccc3c(c2)OCO3)CC2(CCCC(COC(=O)NCC3CCCCC3)O2)O1 (stereo not given in full) | 0.0417 | -0.0963 | -0.264 | -2.06 | -2.09 | 1.84 | -0.0648 (inactive) | -0.00903 | -0.306 | 1.02 (inactive) |
| Cc1ccc(S[C@]2(C(=O)O)CC(=O)N(Cc3ccccc3)[C@@H]2c2ccc(CO)cc2I)cc1 | 0.282 | 0.181 | 0.0583 | -2.82 | -2.03 | -0.862 | -0.486 (inactive) | -0.551 | -0.967 | 0.682 (inactive) |
| COC(=O)[C@]1(CO)N=C(c2ccc(OCCCO)cc2)O[C@@H]1c1ccccc1N=[N+]=[N-] | -0.0196 | 0.909 | 0.45 | 0.512 | -0.172 | -0.177 | -0.464 (inactive) | 0.392 | -0.471 | -0.276 (inactive) |
| NC(=O)NCC#Cc1ccc2c(c1)[C@]1(C(=O)N2)[C@H](c2ccc(O)cc2)N2[C@H](c3ccccc3)[C@H](c3ccccc3)OC(=O)[C@H]2[C@@H]1C(=O)N1CCCCCCC1 | 1.21 | 0.139 | 1.23 | 0.561 | 0.597 | -1.08 | 1.04 (inactive) | -0.578 | -0.413 | -0.118 (inactive) |
| CCOC(=O)NN=C1C[C@@H](O)[C@@H](O)[C@@H]2[C@@H]3C(=O)N(C4CCCCC4)C(=O)[C@@H]3CC[C@H]12 | -0.392 | 1.04 | 0.31 | -0.796 | -1.06 | -0.0619 | -1.05 (inactive) | -0.527 | 0.51 | -1.23 (inactive) |
| C=CCNC(=O)[C@H]1[C@@H]2C(=O)O[C@@H](c3ccccc3)[C@@H](c3ccccc3)N2[C@@H](c2ccc(O)cc2)[C@]12C(=O)N(C(=O)OCCOC)c1ccc(C#CC3=CCCCC3)cc12 | -1.1 | 0.537 | -0.444 | -2.53 | -3.23 | -1.47 | -0.777 (inactive) | -0.611 | -0.324 | 0.512 (inactive) |
| C=CC[C@@H]1C=C[C@H](ON=C[C@@H](OC)[C@H](C)C=CCC(=O)OC)[C@@H](CO)O1 | 0.812 | -0.933 | 0.623 | 0.486 | -0.939 | -0.0676 | -0.862 (inactive) | 0.461 | -0.448 | -0.498 (inactive) |
| O=C(CS)NCCCCCNC(=O)[C@@H]1C[C@@H]2C(=O)N[C@@H](Cc3ccccc3)C(=O)N2[C@@H]1c1ccc(O)cc1 | 0.557 | 0.239 | 1.15 | 0.477 | 0.617 | -0.0506 | -0.325 (inactive) | 0.149 | -0.625 | -0.181 (inactive) |
| CC(=O)OC[C@H]1O[C@H](CC=NOC[C@@H](C)[C@H](OCc2ccccc2)C(C)C)C=C[C@@H]1OC(C)=O | -0.878 | -0.612 | -1.02 | -0.886 | 0.128 | -0.713 | -1.71 (inactive) | 1.17 | -0.482 | 0.286 (inactive) |
| CCOc1ccc(N2C(=O)/C(=C/C=C/c3ccccc3OC)S(=O)(=O)C2c2cccc([N+](=O)[O-])c2)cc1 (stereo not given) | 1.18 | 1.39 | 0.136 | -2.72 | -0.879 | -0.855 | -0.125 (inactive) | -0.732 | -0.0787 | 0.0969 (inactive) |
| COC(=O)[C@H]1COC(c2ccc(OCCCO)cc2)=N1 | -0.283 | 0.568 | -0.344 | 0.0072 | -0.231 | -0.371 | 0.203 (inactive) | -0.16 | 1.23 | 0.0759 (inactive) |
| COCCCNC(=O)[C@@]1(CCS(=O)(=O)c2ccccc2)N=C(c2ccc(OCCCO)cc2)O[C@H]1c1ccccc1 | 2.27 | 0.217 | 1.84 | -0.345 | -0.193 | 0.887 | -0.468 (inactive) | 0.243 | 0.508 | 0.486 (inactive) |
| O=C1[C@H]2[C@H]3[C@H](O)[C@H](O)CC(=NOCc4ccccc4)[C@@H]3CC[C@H]2C(=O)N1Cc1ccccc1 | -0.618 | -0.176 | -0.851 | 0.188 | -0.16 | -0.169 | -0.399 (inactive) | -0.164 | -0.926 | 1.59 (inactive) |
| C=CC[C@]1(C(=O)NCc2ccccc2)N=C(c2ccc(OCCCO)cc2)O[C@H]1c1ccccc1 | -1.38 | 0.43 | -1.98 | -2.75 | -3.75 | -0.022 | -0.18 (inactive) | -1.31 | -0.988 | 0.953 (inactive) |

| Compound | z-score [1] | z-score [2] | z-score [3] | z-score [4] | z-score [5] | z-score [6] | z-score [7] | z-score [8] | z-score [9] | z-score [10] |
| --- | --- | --- | --- | --- | --- | --- | --- | --- | --- | --- |
| CC(C)CON=C1C[C@@H](O)[C@@H](O)[C@@H]2[C@@H]3C(=O)N(Cc4ccccc4)C(=O)[C@@H]3CC[C@@H]12 | -0.785 | 0.449 | -0.946 | 0.479 | -0.129 | 0.173 | -0.272 (inactive) | -0.313 | -0.659 | 0.676 (inactive) |
| COCCCNC(=O)[C@]1(CCC(=O)OC(C)(C)C)N=C(c2ccc(OCCCO)cc2)O[C@@H]1c1ccccc1N=[N+]=[N-] | -0.771 | 0.463 | -0.0574 | -0.744 | -0.387 | 1.75 | 3.61 (inactive) | -0.69 | -0.984 | 0.576 (inactive) |
| CO[C@@H]1COC(=O)CCC[C@@H](C)[C@H](OC)COC(=O)[C@H](Cc2ccccc2)NC(=O)CC=C[C@H]1C | 0.0498 | 0.134 | -0.829 | 0.355 | -1.25 | 2.07 | -1.18 (inactive) | 0.256 | -0.479 | 0.451 (inactive) |
| O=C(NN=C1C[C@@H](O)[C@@H](O)[C@@H]2[C@@H]3C(=O)N(c4cccc(Oc5ccccc5)c4)C(=O)[C@@H]3CC[C@H]12)OCc1ccccc1 | -0.207 | -0.205 | -0.943 | 0.693 | -0.363 | 0.559 | -1.15 (inactive) | 0.0901 | -0.0387 | -0.103 (inactive) |
| COC(=O)[C@@H]1CC[C@H](C)[C@@H](c2ccc(C)cc2)N1C(=O)c1ccc(C=NOC[C@@H](O)COCc2ccco2)cc1 | -0.181 | 0.346 | -0.807 | -1.32 | -1.46 | -2.38 | -0.747 (inactive) | 0.304 | -0.352 | -0.45 (inactive) |
| N#Cc1ccc(NN2C(C(O)c3cc(C(F)(F)F)cc(C(F)(F)F)c3)C=CC3C(=O)N(c4ccccc4)C(=O)C32)cc1 (stereo not given) | -0.676 | -0.461 | -1.22 | -1.45 | -3.8 | -2.78 | -0.189 (inactive) | -0.754 | 0.0337 | -0.557 (inactive) |
| O=C1[C@H]2[C@H]3[C@H](O)[C@H](O)CC(=NO[C@@H]4O[C@H](CO)[C@@H](O)[C@H](O)[C@H]4O)[C@H]3CC[C@H]2C(=O)N1Cc1ccc2c(c1)OCO2 | 1.26 | -1 | -0.254 | -0.19 | 0.0119 | -0.102 | 0.48 (inactive) | -0.0781 | -1.13 | 0.443 (inactive) |
| COC(=O)CC=C[C@@H](C)[C@@H](C=NO[C@@H](C)c1cc(-c2c(C)cc(C)cc2C)no1)OC | -0.542 | 1.05 | -0.618 | 0.0635 | -0.466 | -1.13 | -0.613 (inactive) | -0.549 | -1.19 | 0.16 (inactive) |
| COC(=O)CC=C[C@@H](C)[C@@H](C=NO[C@H](C)c1cn([C@@H]2COC[C@H]2O)nn1)OC | 0.947 | -0.0678 | 0.185 | 0.415 | -0.507 | 1.2 | -0.39 (inactive) | 0.146 | -0.469 | -0.567 (inactive) |
| COC(=O)CC=C[C@H](C)[C@H](CO)NS(=O)(=O)c1ccc(C)cc1 | -0.595 | 0.41 | -0.392 | 0.165 | 0.364 | -0.976 | -0.0535 (inactive) | -0.49 | 0.604 | -0.711 (inactive) |
| CC(CCC(=O)OC[C@H]1O[C@H](C#Cc2ccccc2)C=C[C@@H]1Oc1ccc(C)cc1)=NO[C@@H](C)c1cn([C@H](CO)Cc2ccccc2)nn1 | -0.487 | 0.725 | -0.982 | -0.622 | -2.17 | 0.453 | -0.346 (inactive) | 0.496 | -0.0262 | 0.555 (inactive) |
| CCOC(=O)[C@H](Cc1ccccc1)NC(=O)CCC1CC(OC(=O)NCc2ccc3c(c2)OCO3)CC2(CCCC(COC(=O)NCc3ccccc3)O2)O1 (stereo not given in full) | -0.195 | -0.64 | 0.607 | 0.84 | 0.709 | 2.27 | 0.392 (inactive) | 0.0886 | -0.997 | 0.98 (inactive) |
| [N-]=[N+]=NCc1ccccc1[C@@H]1OC(c2ccc(OCCCO)cc2)=N[C@]1(Cc1ccccc1)C(=O)N1CCOCC1 | 0.307 | 0.146 | 1.45 | -1.2 | -0.275 | 0.787 | 1.05 (inactive) | -1.39 | -1.13 | -1.14 (inactive) |
| CC(C)=CCCC(C)=CCON=C1C[C@@H](O)[C@@H](O)[C@@H]2[C@@H]3C(=O)N(C[C@@H]4CCCO4)C(=O)[C@@H]3CC[C@@H]12 | 0.113 | -0.833 | -0.315 | 0.182 | -0.0114 | -1.31 | 0.729 (inactive) | -0.495 | -0.761 | 0.0805 (inactive) |
| C[C@@H](c1ccccc1)N1C(=O)[C@H]2[C@H]3[C@H](O)C=CC(=O)[C@@H]3CC[C@H]2C1=O | -0.0257 | 0.0344 | 0.628 | -0.438 | -0.136 | 0.457 | 0.715 (inactive) | 0.04 | 0.711 | 0.165 (inactive) |
| CC(=O)OC[C@H]1O[C@@H](ON=C[C@@H](C)[C@H](OCc2ccccc2)C(C)C)[C@H](OC(C)=O)[C@@H](OC(C)=O)[C@@H]1OC(C)=O | 0.605 | -0.466 | 0.471 | 0.614 | 0.048 | -0.148 | 0.0097 (inactive) | 0.386 | -0.863 | -1.23 (inactive) |
